An excerpt weighted towards active compounds, which were near 3% of everything screened.
L929 necroptosis – L929 zVAD cell death inhibition. L929 zVAD necroptosis rescue, ATP luminescence, 24 h; with zVAD 60 µM. viability rescue, % at 10 µM. actives 0.38% (n = 220,000). AID 1377;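 active = activation, scaled between plate controls, above about 75%, limit read from the data; inactive = activation under that limit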
Calpain2 inh – calpain II (pig) inhibition; purified calpain II, fluorogenic peptide substrate, 30 min; AID 1236; inhibition, % at 16 µM; actives 0.37% (n = 220,000);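 active = inhibition above about 50%, limit read from the data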
14-3-3 Bad PPI – disrupts binding of bovine 14-3-3 zeta to phospho-Bad peptide; P63103; TR-FRET 14-3-3zeta/Dy647-pBad peptide displacement, 1 h; inhibition, % at 21.7 µM; actives 0.71% (n = 220,000); AID 781;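 active = inhibition above about 70%, limit read from the data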
Target sequence (P63103 whole entry, looked up): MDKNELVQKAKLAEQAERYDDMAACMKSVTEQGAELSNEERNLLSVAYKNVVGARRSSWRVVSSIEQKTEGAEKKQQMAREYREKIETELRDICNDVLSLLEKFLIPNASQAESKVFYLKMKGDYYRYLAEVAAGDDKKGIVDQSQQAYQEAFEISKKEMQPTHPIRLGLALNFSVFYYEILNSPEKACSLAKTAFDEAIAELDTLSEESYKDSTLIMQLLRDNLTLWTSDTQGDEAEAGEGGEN
HMGR II inh – E. faecalis class II HMG-CoA reductase inhibition. purified E. faecalis HMGR, NADPH absorbance 340 nm kinetic. inhibition, % at 10 µM. actives 0.41% (n = 190,000);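 active = inhibition above a set limit, the median over all tested compounds plus 3 SD, cut at about 9.5% in these data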;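 note: enzyme runs in reverse so mevalonate oxidation gives rising NADPH absorbance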
ROMK mod – modulators of human ROMK potassium channel | P48048 | Tet-inducible ROMK, thallium flux fluorescence; actives lie on both sides | B-score at 10 µM | actives 2% (n = 130,000) | AID 1918;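 active = signal ratio slope over the read window, or its plate-corrected B-score, at least 3 SD from the plate mean, either direction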;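 note: B-score of the F/F0 ratio slope over 7 to 12 s after thallium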
TNF necrop inh – inhibitors of TNF-alpha induced necroptosis in Jurkat FADD-/- cells; Jurkat FADD-/- TNF necroptosis rescue, ATP luminescence, 24 h; 0 = TNF only, 100 = no-TNF cells; activation (protection from cell death), % at 10 µM; actives 0.068% (n = 220,000);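 active = activation, meaning protection from cell death, of at least 50% relative to plate controls; inactive = activation below 50%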;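 note: necroptosis triggered by 40 ng/mL TNF-alpha added together with compound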
A number is an active result; . = inactive; / = no result shown; [ ] = another dose, or the depositor's remark.

SMILES	L929 necroptosis	Calpain2 inh	14-3-3 Bad PPI	HMGR II inh	ROMK mod	TNF necrop inh
CCOc1nc(NCCN2CCOCC2)nc(Nc2ccc([N+](=O)[O-])cc2)n1	.	.	.	.	.	.
Cc1ccccc1NC(=O)Cn1nnc(C(=O)NCc2ccco2)c1N	.	.	.	13	.	.
O=C1C(Cl)=C(Nc2cccc(O)c2)C(=O)N1Cc1ccccc1	.	.	.	.	/	.
CCOC(=O)c1c(CN2CCOCC2)oc2ccc(OC)cc12	.	.	79	.	.	.
Cc1nc2ccccn2c1C(=O)Nc1ccc(Cl)cc1	.	.	.	.	.	.
Cn1c(SCc2cc([N+](=O)[O-])cc3c2OCOC3)nnc1-c1ccccn1	.	.	.	.	.	.
CCc1ccc2[nH]c(=O)c(C(c3nnnn3CC3CCCO3)N3CCN4CCCC4C3)cc2c1 (centres undefined)	.	.	.	.	-2.35	.
O=C1CCCN1CC(CN1CCOCC1)Sc1nnnn1-c1ccccc1 (centres undefined)	.	.	79	.	.	.
CCOc1cc(/C=N/NC(=O)c2ccncc2)ccc1OS(C)(=O)=O	.	106	.	.	.	.
Cc1cccc(N2CCN(C(=O)c3ccc4ncsc4c3)CC2)c1C	.	.	.	.	3.27	.
O=c1oc2ccccc2nc1/C=C(O)/C=C/c1ccc(F)cc1	.	.	.	.	.	.
CC(C)(C)c1ccc(-c2nnc(SCC(=O)c3ccc4c(c3)OCCO4)o2)cc1	.	.	87	.	/	.
O=C(N/N=C\c1ccc(F)cc1)c1csnn1	.	.	89	.	.	.
COc1ccc(OC)c(NC(=O)COC(=O)CSc2ccc(Cl)cc2)c1	/	90	.	.	.	.
O=C(Cn1c2ccccc2c(=O)c2ccccc21)N/N=C/c1ccc(N2CCCC2)c([N+](=O)[O-])c1	.	.	98.5[fluorescence artefact?]	.	/	.
CC(C)Cn1c(=O)oc2ccccc21	.	.	.	.	.	.
COc1cc(Br)cc(CNc2ccc(F)c([N+](=O)[O-])c2)c1O	.	91	.	.	.	.
O=C(NCC1CCCO1)c1ccc(C(=O)NCC2CCCO2)cc1 (centres undefined)	.	.	.	.	/	.
CCOc1ccc(N(Cc2cc3ccc(C)cc3[nH]c2=O)S(C)(=O)=O)cc1	.	.	.	.	/	.
CCCCCCNC(=O)CCCCCNS(=O)(=O)c1ccc(OC)cc1	/	.	.	.	.	.
COCCN=c1scc(-c2cccs2)n1/N=C/c1ccc(O)c(O)c1O	.	65	.	.	/	.
O=C(C/C=N/OCc1ccc(F)cc1Cl)c1cnc(-c2ccccc2)s1	.	.	.	11.1	/	.
COc1ccc(CCCC(=O)N/N=C\c2cccs2)cc1	.	.	97	.	/	.
CCOC(=O)c1ccc(NC2c3ncccc3C(=O)N2Cc2ccc(F)cc2)cc1 (centres undefined)	.	.	86	.	.	.
CN(Cc1nc(-c2cnccn2)no1)Cc1cccc2ccccc12	.	.	.	.	.	.
SMILES	L929 necroptosis	Calpain2 inh	14-3-3 Bad PPI	HMGR II inh	ROMK mod	TNF necrop inh
COc1cccc(CN2CCN(C3CCN(c4cccc(C)c4C)CC3)CC2CCO)c1 (centres undefined)	.	.	.	.	.	.
O=C(O)CCCN1C(=O)/C(=C\c2ccc(-c3nc4ccccc4s3)o2)SC1=S	.	.	81	/	.	.
Cn1nnnc1SCc1ccccc1F	77	.	.	.	/	.
O=C(N[C@@H](Cc1ccccc1)C(=O)OCc1ccccc1)c1nc[nH]c1C(=O)N1CCN(c2ccccc2)CC1	.	51	.	/	/	.
COC(=O)CCC/C=C1/SCC(NC(=O)c2ccccc2)/C1=N/O (centres undefined)	.	.	.	.	.	.
Cc1ccc(C)c(C(=O)CSc2nnc(C)s2)c1	.	.	.	.	.	.
CC(C)NC(=O)c1cc2cc([N+](=O)[O-])ccc2s1	.	.	.	.	/	.
